The text below walks through data of the supplement of paper PMC6555819.

For the experiment, the system named is PPARg homodimer (NR concentration 180 nM). Nature of the experiment: PBM binding z-score (relative to random genomic background probes); higher = stronger binding; sequences stand for … in GC…GCGATTGACAGCGTAGAATGAAGG
The method in brief: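 Each nuclear receptor dimer, without ligand, was incubated for 1 h on custom Agilent 4×180K protein-binding microarrays. Binding was detected with antibodies against each partner (one per run), and scanned fluorescence was regression-normalized. The binding z-scores are referenced to random human genomic background probes.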
The sequence ACTATTAGTTGAGAAGAGGGCAACCGATAGGTTG had a PBM binding z-score of 0.882.

Consider CGAACTAGGTCTGAACAGGACAGTGAAGGATGAT, for which the PBM binding z-score is -0.44.

Sequence CCGAGTAGGTTATGGGGCATTCCGGCAACGGTGA returned a PBM binding z-score of 0.995.

GCTCGGATGACAAGGTCAGAGCTTTGTCCGTAGA gave a PBM binding z-score of 0.624.

For the sequence CGAACTAGGTCAAAGGTCAAAGTCGAGCCAACCA, the PBM binding z-score is 6.9.

Take GCGACTGGTGCATCAGCAGGTTACCATAACTTAA: the PBM binding z-score is -0.496.

Turning to TCTAGTTGGTCACGGAGGTCACACACGACGGGTA, the PBM binding z-score is 3.41.

For GTTGCTAGGTCAGGTTGGTCAGCTAACGGGTACG, the PBM binding z-score worked out at 1.29.

TCGTGTAGATCAGCAGGTTAAGAAAGCTGGCCAA: the PBM binding z-score is 0.306.

GCTGGCAGGCCATTTGGGTCACTCAATGACGGGC gave a PBM binding z-score of -0.317.

In the case of TGAATCAGGTTATAAGATCAGGGAACGTTGCAAA, the PBM binding z-score stood at 2.15e-05.

In the case of AGCATGAGGTTATACGTAGATCAGGGAAGAAAGT, the PBM binding z-score came out at 0.658.

As for CCTAGCAGGCCAATTTGGGTCACTCAAGGCTTGA, the PBM binding z-score is 0.323.

In the case of GATACAGGGTCAAGACCAGAGTACGCGTATTGAT, the PBM binding z-score stood at 1.49.

The sequence TCTCGGAGGACACGAAGGACAGAGCTTTCCAGAG came in with a PBM binding z-score of -0.347.

The sequence CCGACTGGGCCACGAAAGGTCATTGATTCAGTGA yielded a PBM binding z-score of 2.39.

Sequence ATCGAAAGGTCGAAGGTTAGTATACCCACCCGAA displayed a PBM binding z-score of 1.68.

Turning to TGAATGACGTTATAAGATCAGGGAACGTTGCAAA, the PBM binding z-score was 0.0586.

The sequence AGAATGAGGCTACCAAAGATCAGGGAAACGCTTG returned a PBM binding z-score of -0.49.

On to CAAACTAGGTCAAGGTCATAGTCGGTTTGTGCCA, for which the PBM binding z-score is 4.4.

The sequence TCACGGAGGACACGAAAGGTCAGAGCTCGACATC gave a PBM binding z-score of 2.1.

The sequence ACTAGCAGGCCAGGTTTGGGTCACTCAAACAAAG registered a PBM binding z-score of 0.235.

Turning to TAGCCTAGGTCATGGGCCAGTAGACCACGCGAAC, the PBM binding z-score is 0.936.

CCCTACGGGTCACTGACAGGTTATAGCATTTGGA returned a PBM binding z-score of 2.79.

With GATACAGGGTCAACGCCAGAGTACGCGTATTGAT, the PBM binding z-score stood at 2.98.

For ACAGACAGGTGACGAAGGTAACTCAGGCTATCAT, the PBM binding z-score was -0.168.

In turn, TCAGACAGGTGGAGGTAACTCAGGTACGCAGTCG showed a PBM binding z-score of 0.082.

The sequence TCTATTAGTTGATTAGGGCAGCCGAAACAGCGGA displayed a PBM binding z-score of 0.935.

The sequence GCTAGCAGGCCATTTGGGACACTCAATGACGGGC registered a PBM binding z-score of -1.04.

In turn, TAGCCTAGGTCATGCAGGCCAGTATAGTGTCGGC showed a PBM binding z-score of 1.52.

On to TCTTGTAGATCAAGCAGGTTAATAAAGCCTGAGT, for which the PBM binding z-score worked out at 0.27.

CTCCAAAGGTCGTGCTCAGGTGAGTATACCAAAC: the PBM binding z-score came out at 2.56.

Consider GCTGCTAGGTCCACTGATGGTCAGCTAAAGCTCG, for which the PBM binding z-score is -1.01.

For ATATGTAGCTTATCGGGTCATTCAGTTTGCGCAT, the PBM binding z-score was determined as 1.05.

The sequence CCTCGGAGGACAGTAGGTCAGAGCTGTCCGCTTT gave a PBM binding z-score of 0.409.

AGAATGAGGTTATAAAGATCAGGGAATTGCGGTC returned a PBM binding z-score of 1.14.

GCTTGTAGATTAAGGTTAAGAAAGACTAAGCTAA came in with a PBM binding z-score of 0.0936.

In turn, CGTCAAAGTTCAATGTAACGTAACAGAAAGCAGC showed a PBM binding z-score of 2.6.

Sequence TCTATTAGTTGATAAGGGCAACCGAAACAGCGGA registered a PBM binding z-score of 0.853.

On to GCTAGTTGGTCAGTAAAAGGTCACAGACCGGTCG, for which the PBM binding z-score was 3.83.
